In PubChem BioAssay (NCATS):
Results filed as inconclusive are left out. The source made the active and inactive calls. The call rests on the fitted dose curve; in most records, active means well fitted curve in the direction sought with a large enough effect; inconclusive means small, poorly fitted or top-dose-only effect, or another doubt; inactive means no such curve, though single readings can be large; an effect the other way counts as inactive or inconclusive.

What was measured:
CAOV3 = assay: Primary qHTS to identify gynecologic anti-cancer compounds using libraries of approved drugs and bioactive compounds (AID 1345084); conditions: Gynecologic cancer cell panel viability, ATPlite luminescence, 48 h; series mostly up to 57.5 µM; further: nearly all actives have a fitted effect of over 55% in size
How it was run: (§1)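 In this quantitative HTS, cell killing is estimated from loss of ATP-dependent luciferase light. Cells see five compound concentrations over a 48 h exposure.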

CASKI = assay: as above; conditions: Gynecologic cancer cell panel viability, ATPlite luminescence, 48 h; series mostly up to 57.5 µM
How it was run: as §1

Es-2 = assay: as above; conditions: Gynecologic cancer cell panel viability, ATPlite luminescence, 48 h; series mostly up to 57.5 µM
How it was run: as §1

HeLa = assay: as above; conditions: Gynecologic cancer cell panel viability, ATPlite luminescence, 48 h; series mostly up to 57.5 µM
How it was run: as §1

Hek293T = assay: as above; conditions: Gynecologic cancer cell panel viability, ATPlite luminescence, 48 h, control line for the selectivity index; series mostly up to 57.5 µM
How it was run: as §1

JEG-3 = assay: as above; conditions: Gynecologic cancer cell panel viability, ATPlite luminescence, 48 h; series mostly up to 57.5 µM
How it was run: as §1

OV90 = assay: as above; conditions: Gynecologic cancer cell panel viability, ATPlite luminescence, 48 h; series mostly up to 57.5 µM
How it was run: as §1

PA-1 = assay: as above; conditions: Gynecologic cancer cell panel viability, ATPlite luminescence, 48 h; series mostly up to 57.5 µM
How it was run: as §1

SKOV3 = assay: as above; conditions: Gynecologic cancer cell panel viability, ATPlite luminescence, 48 h; series mostly up to 57.5 µM
How it was run: as §1

Tov-21-G = assay: as above; conditions: Gynecologic cancer cell panel viability, ATPlite luminescence, 48 h; series mostly up to 57.5 µM
How it was run: as §1

Tov112D = assay: as above; conditions: Gynecologic cancer cell panel viability, ATPlite luminescence, 48 h; series mostly up to 57.5 µM
How it was run: as §1

[1] = Drug repurposing screens with cells derived from glioblastoma tumor samples (AID 1345199); conditions: GBM patient neurospheres viability, ATP luminescence, 48 h; further: nearly all actives have a fitted effect of over 40% in size; further: potency means the concentration at half of the fitted maximal effect
How it was run: (§2)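 Primary testing used CD133+ neurospheres from four GBM patients, seven concentrations, 48 h exposure and ATP-based viability; confirmation added three slower-growing patient lines.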

astro = assay: as above; conditions: viability, ATP luminescence, 48 h; series mostly up to 45.9 µM
How it was run: as §2

[2] = qHTS assay to identify inhibitors of the type 1 interferon - major histocompatibility complex class I in skeletal muscle: Counter screen cell viability and HiBit confirmation (AID 1347412); conditions: iHSKM muscle cells + IFN-b, HiBiT or CellTiter-Glo, 24 h; Potency: HiBiT unless noted; Viability, at 45.9 µM (top of the series); further: nearly all actives have a fitted effect of over 60% in size
How it was run: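 Human myoblast knock-in line, 4.0 ng/ml IFN-beta stimulation, 24 h compound treatment. Endpoints: HiBiT lytic luminescence (HLA-B level) and CellTiter Glo (ATP). Dosing 12 concentrations, 3-fold steps, 46 uM highest final.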

[3] = at 45.9 µM (top of the series), tumour line B
[4] = at 45.9 µM (top of the series), tumour line D
[5] = at 46 µM (top of the series), tumour line A
[6] = at 46.1 µM (top of the series), tumour line C
[7] = at 20 µM (top of the series), tumour line C
[8] = at 21.2 µM (top of the series), tumour line B
[9] = at 21.2 µM (top of the series), tumour line D
[10] = at 21.3 µM (top of the series), tumour line A
On the % scale 0 is the no-effect control and ±100 the full control effect.

Cc1ccc(Nc2c(F)cccc2Cl)c(CC(=O)O)c1
inactive: Potency (CAOV3) | Potency (CASKI) | Potency (Es-2) | Potency (HeLa) | Potency (Hek293T) | Potency (JEG-3) | Potency (OV90) | Potency (PA-1) | Potency (SKOV3) | Potency (Tov-21-G) | Potency (Tov112D) | activity, negative = cell killing [1, 3] -6.28% | activity, negative = cell killing [1, 4] -3.08% | activity, negative = cell killing [1, 5] -32.8% | activity, negative = cell killing [1, 6] -3.92% | Potency (astro)

O=c1ccc2ccccc2o1
inactive: Potency (CAOV3) | Potency (CASKI) | Potency (Es-2) | Potency (HeLa) | Potency (Hek293T) | Potency (JEG-3) | Potency (OV90) | Potency (PA-1) | Potency (SKOV3) | Potency (Tov-21-G) | Potency (Tov112D) | activity, negative = cell killing [1, 3] -10.7% | activity, negative = cell killing [1, 4] -11.2% | activity, negative = cell killing [1, 5] -35.1% | activity, negative = cell killing [1, 6] 13.9% | Potency (astro)

Oc1cc(O)c2c(c1)O[C@H](c1ccc(O)c(O)c1)[C@H](O)C2
inactive: Potency (CAOV3) | Potency (CASKI) | Potency (Es-2) | Potency (HeLa) | Potency (Hek293T) | Potency (JEG-3) | Potency (OV90) | Potency (PA-1) | Potency (SKOV3) | Potency (Tov-21-G) | Potency (Tov112D) | activity, negative = cell killing [1, 3] -5.02% | activity, negative = cell killing [1, 4] -9.16% | activity, negative = cell killing [1, 5] -28.5% | activity, negative = cell killing [1, 6] -2.43% | Potency (astro)

CC[C@@H](CO)NCCN[C@@H](CC)CO
inactive: Potency (CAOV3) | Potency (CASKI) | Potency (Es-2) | Potency (HeLa) | Potency (Hek293T) | Potency (JEG-3) | Potency (OV90) | Potency (PA-1) | Potency (SKOV3) | Potency (Tov-21-G) | Potency (Tov112D) | activity, negative = cell killing [1, 7] 12.9% | activity, negative = cell killing [1, 8] 2% | activity, negative = cell killing [1, 9] -7.59% | activity, negative = cell killing [1, 10] -22% | Potency (astro)

O=C(O)CNC(=O)c1ccccc1
inactive: Potency (CAOV3) | Potency (CASKI) | Potency (Es-2) | Potency (HeLa) | Potency (Hek293T) | Potency (JEG-3) | Potency (OV90) | Potency (PA-1) | Potency (SKOV3) | Potency (Tov-21-G) | Potency (Tov112D) | activity, negative = cell killing [1, 3] -9.91% | activity, negative = cell killing [1, 4] -0.469% | activity, negative = cell killing [1, 5] 3.77% | activity, negative = cell killing [1, 6] -1.09% | Potency (astro)

C[C@H]1[C@H](NC(=O)/C(=N/OC(C)(C)C(=O)O)c2csc(N)n2)C(=O)N1S(=O)(=O)O (stereo in doubt)
inactive: Potency (CAOV3) | Potency (CASKI) | Potency (Es-2) | Potency (HeLa) | Potency (Hek293T) | Potency (JEG-3) | Potency (OV90) | Potency (PA-1) | Potency (SKOV3) | Potency (Tov-21-G) | Potency (Tov112D) | activity, negative = cell killing [1, 7] -1.55% | activity, negative = cell killing [1, 8] -2.78% | activity, negative = cell killing [1, 9] 9.37% | activity, negative = cell killing [1, 10] -17.3% | Potency (astro)

CC(=O)OCC(=O)[C@@]12N=C(C)O[C@@H]1C[C@H]1[C@@H]3CCC4=CC(=O)C=C[C@]4(C)[C@H]3[C@@H](O)C[C@@]12C
inactive: Potency (CAOV3) | Potency (CASKI) | Potency (Es-2) | Potency (HeLa) | Potency (Hek293T) | Potency (JEG-3) | Potency (OV90) | Potency (PA-1) | Potency (SKOV3) | Potency (Tov-21-G) | Potency (Tov112D) | activity, negative = cell killing [1, 3] -9.58% | activity, negative = cell killing [1, 4] -6.5% | activity, negative = cell killing [1, 5] -6.46% | activity, negative = cell killing [1, 6] -22.2% | Potency (astro) | Potency [2]

CCOC(=O)[C@H](CCc1ccccc1)N[C@@H](C)C(=O)N1Cc2ccccc2C[C@H]1C(=O)O
inactive: Potency (CAOV3) | Potency (CASKI) | Potency (Es-2) | Potency (HeLa) | Potency (Hek293T) | Potency (JEG-3) | Potency (OV90) | Potency (PA-1) | Potency (SKOV3) | Potency (Tov-21-G) | Potency (Tov112D) | activity, negative = cell killing [1, 3] -8.88% | activity, negative = cell killing [1, 4] -11.4% | activity, negative = cell killing [1, 5] -15.3% | activity, negative = cell killing [1, 6] 11.9% | Potency (astro)

COc1cc(/C=C/C(=O)O[C@H]2CC[C@]34C[C@]35CC[C@]3(C)[C@@H]([C@H](C)CCC=C(C)C)CC[C@@]3(C)[C@@H]5CC[C@H]4C2(C)C)ccc1O
inactive: Potency (CAOV3) | Potency (CASKI) | Potency (Es-2) | Potency (HeLa) | Potency (Hek293T) | Potency (JEG-3) | Potency (OV90) | Potency (PA-1) | Potency (SKOV3) | Potency (Tov-21-G) | Potency (Tov112D) | activity, negative = cell killing [1, 3] -21.5% | activity, negative = cell killing [1, 4] -21.3% | activity, negative = cell killing [1, 5] -29.3% | activity, negative = cell killing [1, 6] -22.4%
active: Potency (astro) 17.8 µM

CC(=O)Nc1c(I)cc(I)c(C(=O)O)c1I
inactive: Potency (CAOV3) | Potency (CASKI) | Potency (Es-2) | Potency (HeLa) | Potency (Hek293T) | Potency (JEG-3) | Potency (OV90) | Potency (PA-1) | Potency (SKOV3) | Potency (Tov-21-G) | Potency (Tov112D) | activity, negative = cell killing [1, 3] -18.2% | activity, negative = cell killing [1, 4] -1.85% | activity, negative = cell killing [1, 5] -31.3% | activity, negative = cell killing [1, 6] 23.7% | Potency (astro)

C[C@H](CCC(=O)O)[C@H]1CC[C@H]2[C@@H]3C(=O)C[C@@H]4CC(=O)CC[C@]4(C)[C@H]3CC(=O)[C@]12C
inactive: Potency (CAOV3) | Potency (CASKI) | Potency (Es-2) | Potency (HeLa) | Potency (Hek293T) | Potency (JEG-3) | Potency (OV90) | Potency (PA-1) | Potency (SKOV3) | Potency (Tov-21-G) | Potency (Tov112D) | activity, negative = cell killing [1, 3] -0.788% | activity, negative = cell killing [1, 4] -14.6% | activity, negative = cell killing [1, 5] -2.78% | activity, negative = cell killing [1, 6] 3.71% | Potency (astro)

Nc1nc2ncc(CNc3ccc(C(=O)N[C@@H](CCC(=O)O)C(=O)O)cc3)nc2c(=O)[nH]1
inactive: Potency (CAOV3) | Potency (CASKI) | Potency (Es-2) | Potency (HeLa) | Potency (Hek293T) | Potency (JEG-3) | Potency (OV90) | Potency (PA-1) | Potency (SKOV3) | Potency (Tov-21-G) | Potency (Tov112D) | activity, negative = cell killing [1, 3] -3.4% | activity, negative = cell killing [1, 4] 4.54% | activity, negative = cell killing [1, 5] -10.5% | activity, negative = cell killing [1, 6] -9.36% | Potency (astro)
